# From paper PMC3218832
# Key:
# Assay in all cases: protein binding microarray; high values mean tight binding
# Details in all cases: dsDNA, one strand shown
# RELARELA (p65 homodimer) = RELARELA (p65 homodimer) (Homo sapiens, UniProt Q04206 1-307)
# p50p50 homodimer = p50p50 homodimer (Homo sapiens, UniProt P19838 7-356)
# p52p52 homodimer = biological target: T1, p52p52 homodimer (Homo sapiens, UniProt Q00653 4-332)
# T1 sequence: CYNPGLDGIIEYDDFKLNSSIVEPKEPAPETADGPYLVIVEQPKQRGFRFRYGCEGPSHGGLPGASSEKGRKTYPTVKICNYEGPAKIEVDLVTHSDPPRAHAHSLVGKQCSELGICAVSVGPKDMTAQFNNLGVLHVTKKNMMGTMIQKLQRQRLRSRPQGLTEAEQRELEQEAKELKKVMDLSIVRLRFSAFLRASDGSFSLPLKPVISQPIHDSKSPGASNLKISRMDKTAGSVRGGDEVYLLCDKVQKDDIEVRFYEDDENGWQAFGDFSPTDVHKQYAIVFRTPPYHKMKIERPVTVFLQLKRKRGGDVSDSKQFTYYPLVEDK
# [1] = biological target: RELA (p65) subunit of heterodimer;p50 subunit (Homo sapiens;Homo sapiens, UniProt Q04206;P19838 1-307;7-356)
# [2] = biological target: RELA (p65) subunit of heterodimer;p52 subunit (Homo sapiens;Homo sapiens, UniProt Q04206;Q00653 1-307;4-332)
# RELB subunit;p50 subunit = RELB subunit;p50 subunit (Homo sapiens;Homo sapiens, UniProt Q01201;P19838 120-401;7-356)
# RELB subunit;p52 subunit = biological target: T2, RELB subunit;p52 subunit (Homo sapiens;Homo sapiens, UniProt Q01201;Q00653 120-401;4-332)
# T2 sequence 1: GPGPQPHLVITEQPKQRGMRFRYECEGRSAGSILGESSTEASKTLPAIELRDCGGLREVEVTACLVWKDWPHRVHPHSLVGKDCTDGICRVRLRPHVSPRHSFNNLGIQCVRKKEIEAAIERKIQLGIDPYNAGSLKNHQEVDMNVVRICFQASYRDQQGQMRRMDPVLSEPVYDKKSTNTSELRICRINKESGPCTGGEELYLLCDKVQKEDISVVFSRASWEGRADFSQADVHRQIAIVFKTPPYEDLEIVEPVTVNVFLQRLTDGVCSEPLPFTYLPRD
# T2 sequence 2: T1 sequence
# [3] = biological target: C-Rel subunit;p50 subunit (Homo sapiens;Homo sapiens, UniProt Q04864;P19838 1-285;7-356)
# [4] = biological target: T3, C-Rel subunit;p52 subunit (Homo sapiens;Homo sapiens, UniProt Q04864;Q00653 1-285;4-332)
# T3 sequence 1: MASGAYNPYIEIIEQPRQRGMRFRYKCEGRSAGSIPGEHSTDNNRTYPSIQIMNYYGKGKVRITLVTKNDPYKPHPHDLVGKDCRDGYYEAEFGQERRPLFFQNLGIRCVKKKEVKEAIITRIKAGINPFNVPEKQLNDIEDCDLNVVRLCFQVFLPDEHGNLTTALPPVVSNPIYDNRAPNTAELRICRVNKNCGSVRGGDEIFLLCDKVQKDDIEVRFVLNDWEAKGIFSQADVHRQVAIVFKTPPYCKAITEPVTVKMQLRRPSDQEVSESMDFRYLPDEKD
# T3 sequence 2: T1 sequence
# RELA (p65) subunit of heterodimer;p50 subunit, sequence (Q04206 1-307, chain 1 of 2): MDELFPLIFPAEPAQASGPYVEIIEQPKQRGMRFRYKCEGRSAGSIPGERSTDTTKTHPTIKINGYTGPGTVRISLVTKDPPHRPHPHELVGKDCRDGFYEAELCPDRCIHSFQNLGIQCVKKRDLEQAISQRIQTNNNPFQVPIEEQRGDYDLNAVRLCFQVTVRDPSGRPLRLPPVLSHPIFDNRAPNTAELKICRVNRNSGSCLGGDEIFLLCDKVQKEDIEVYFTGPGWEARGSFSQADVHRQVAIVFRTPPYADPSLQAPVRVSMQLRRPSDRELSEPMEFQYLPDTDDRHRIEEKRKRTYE
# RELA (p65) subunit of heterodimer;p50 subunit, sequence (P19838 7-356, chain 2 of 2): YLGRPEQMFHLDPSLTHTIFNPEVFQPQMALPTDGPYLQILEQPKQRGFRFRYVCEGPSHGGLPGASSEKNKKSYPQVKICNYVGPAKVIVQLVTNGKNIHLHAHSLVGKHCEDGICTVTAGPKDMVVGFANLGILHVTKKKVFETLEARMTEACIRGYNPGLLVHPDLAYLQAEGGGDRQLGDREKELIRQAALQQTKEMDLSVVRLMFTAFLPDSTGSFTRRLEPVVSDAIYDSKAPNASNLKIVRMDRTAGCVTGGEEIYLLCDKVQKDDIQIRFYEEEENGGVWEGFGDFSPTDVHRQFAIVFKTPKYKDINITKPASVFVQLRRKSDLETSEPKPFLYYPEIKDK
# RELARELA (p65 homodimer), sequence (Q04206 1-307): as the sequence (Q04206 1-307, chain 1 of 2) above
# p50p50 homodimer, sequence (P19838 7-356): as the sequence (P19838 7-356, chain 2 of 2) above
Sequence,binding signal (RELARELA (p65 homodimer)) [z-score],binding signal (p50p50 homodimer) [z-score],binding signal (p52p52 homodimer) [z-score],binding signal [1] [z-score],binding signal [2] [z-score],binding signal (RELB subunit;p50 subunit) [z-score],binding signal (RELB subunit;p52 subunit) [z-score],binding signal [3] [z-score],binding signal [4] [z-score]
AGATTATCCCT,0.0615,0.543,0.486,0.262,0.522,0.325,0.392,0.0293,0.0511
GGAAGTATCCT,-0.066,-1.38,-0.457,-0.799,-0.877,-1.12,-0.866,-1.09,-0.681
GGGGACACCCC,0.873,0.656,2.83,1.56,2.26,1.68,2.1,1.26,2.35
AGAATGCTCCC,-0.506,-0.551,-0.418,-0.467,-0.621,-0.576,-0.823,-0.92,-0.456
GGAGAGCTCCT,-0.469,-1.71,-0.711,-1.01,-1.01,-1.17,-1.06,-1.65,-1.07
GGGTGTTTCCT,1.42,0.575,1.06,0.736,0.987,0.102,1.16,0.695,1.43
AAGTACCTCCT,0.111,0.67,0.0441,0.737,-0.123,0.852,0.227,0.224,-0.202
GGGTACTCCCC,1.34,0.682,3.13,1.82,2.75,1.95,1.96,1.45,2.17
CGAAGTTCCCT,0.618,0.819,0.347,0.834,0.752,0.603,0.672,0.425,0.379
GAGGAGCCCCC,-0.939,1.04,0.368,0.44,0.25,0.656,0.61,0.625,0.222
CGAAGTGTCCT,-0.41,-1.95,-0.44,-0.957,-0.797,-1.13,-0.796,-1.19,-0.64
CGGGTATTCCT,1.71,0.73,1.4,0.593,1.06,0.353,0.712,0.468,1.22
CAGTAGACCCC,-0.444,-0.398,-0.423,-0.397,-0.485,-0.472,-0.384,-0.501,-0.439
CAATGTCTCCC,-0.338,-0.647,-0.276,-0.405,-0.499,-0.294,-0.275,-0.53,-0.561
GGAGACTTCCC,1.11,0.00445,0.117,0.505,0.17,-0.132,-0.125,0.335,0.286
